Hits are enriched below; roughly 3% of the tested compounds scored in any of these assays.
Tau fluor cs: counter-screen for tau fibril formation inhibitors; tau K18 P301L Alexa594 fluorescence, heparin fibrillization; Potency, µM (doses to about 57.7 µM), for inactives: top-dose activity change, negative = decrease; actives 0.93% (n = 280,000); note: nearly all actives have a fitted effect of over 55% in size
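Human K18 P301L tau (15 uM unlabeled plus 0.24 uM Alexa 594-labeled, final) in 100 mM sodium acetate pH 7 was mixed with compound and 20 uM heparin and incubated 6 hr at 37 C.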
Tau ThT inhib: tau fibrillization inhibition (ThT binding); Potency, µM (titrated, usually from 57.4 µM), without a hit: at the highest dose activity, negative = inhibition, most hits filed as inhibitors; actives 2.1% (n = 270,000); P10636; recombinant tau K18 P301L, heparin-induced fibrillization, ThT fluorescence; note: nearly all actives have a fitted effect of over 55% in size
Target sequence (P10636 561-689 P618L limits assumed): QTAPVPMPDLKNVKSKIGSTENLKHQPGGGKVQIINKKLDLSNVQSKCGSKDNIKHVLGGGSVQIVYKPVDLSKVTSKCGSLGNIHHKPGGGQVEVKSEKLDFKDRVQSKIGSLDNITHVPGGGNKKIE
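Fibril formation assay: tau K18 P301L at 15 uM with trace Alexa 594 label, heparin inducer 20 uM, pH 7 sodium acetate buffer, 37 C for 6 hr; endpoint ThT signal.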
TexasRed fluor: counter-screen for TRb-SRC2 inhibitors: fluorescence interference. TRb/SRC2 Texas Red total fluorescence interference. Potency, µM (highest dose often 106 µM), for the others: at the top dose fluorescence change, negative = quenching. actives 0.29% (n = 280,000). AID 1479; active = well fitted curve in either direction with a large enough effect; inconclusive = small, poorly fitted or top-dose-only effect
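Human TRβ ligand-binding domain (0.6 uM) and Texas Red SRC2 peptide (20 nM) in Tris buffer with 1 uM T3 and 5% DMSO were incubated with pinned compound for 5 hr at ambient temperature. Total fluorescence was computed as S + 2P (555/632 nm).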
TRb-SRC2 inh: disrupts binding of human TR beta to SRC2 | actives 0.065% (n = 280,000) | TRbeta-SRC2 peptide binding, fluorescence polarization; receptor liganded with 1 µM T3 | AID 1469 | Potency, µM (titrated, usually from 106 µM), without a hit: at the highest dose activity change, negative = inhibition, hits mostly inhibitors;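 note: plate controls were bound peptide for no effect and peptide without receptor for full effect; nearly all actives have a fitted effect of over 50% in size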
Target sequence (P10828 whole entry, looked up): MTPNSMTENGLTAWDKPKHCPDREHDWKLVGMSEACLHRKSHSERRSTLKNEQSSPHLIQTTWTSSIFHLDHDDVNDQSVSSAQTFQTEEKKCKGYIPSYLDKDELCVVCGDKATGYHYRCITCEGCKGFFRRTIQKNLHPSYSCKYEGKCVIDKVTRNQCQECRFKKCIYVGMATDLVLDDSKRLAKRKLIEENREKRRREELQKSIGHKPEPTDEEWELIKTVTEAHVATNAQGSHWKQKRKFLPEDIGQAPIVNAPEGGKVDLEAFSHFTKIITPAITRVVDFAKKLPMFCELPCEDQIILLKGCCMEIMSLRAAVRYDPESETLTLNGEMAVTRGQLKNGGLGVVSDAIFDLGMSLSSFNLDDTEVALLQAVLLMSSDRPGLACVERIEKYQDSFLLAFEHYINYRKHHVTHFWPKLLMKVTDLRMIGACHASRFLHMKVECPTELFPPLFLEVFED
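A fluorescence polarization screen tested compounds at multiple concentrations against complex formation between 0.6 uM TRb ligand-binding domain and 20 nM Texas Red SRC2 peptide, with 1 uM T3 present; readout after 5 hr.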
Tau fibril FP: tau fibrillization inhibition (FP). K18 P301L tau heparin fibrillization, Alexa594 FP, 6 h. actives 0.39% (n = 280,000). Potency, µM (highest dose often 57.7 µM), for inactives: at the highest dose activity, negative = inhibition, actives largely listed as inhibitors; note: nearly all actives have a fitted effect of over 55% in size
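Human tau K18 […] P301L fragment, 15 uM unlabeled plus 0.24 uM Alexa 594-labeled tau (final), with compound and 20 uM heparin in 100 mM sodium acetate pH 7; 6 hr at 37 C, then Alexa 594 FP read.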
* marks the source's active call; other numbers are inactive results; [ ] = another dose, or the depositor's remark. Unless noted, calls come from the whole dose curve; as a rule, active = well fitted curve in the direction sought with a large enough effect; inconclusive = small, poorly fitted or top-dose-only effect, or another doubt; inactive = no such curve, though single readings can be large; an effect the other way counts as inactive or inconclusive. Unless noted, % is set by controls: 0 for no effect and ±100 for the full control effect; potency is the fitted concentration of half-maximal effect.

For NCC(O)COc1cccc2ccccc12 (stereo not given) the results were Tau fluor cs -10%, Tau ThT inhib -6%, TexasRed fluor 1%, TRb-SRC2 inh 0% and Tau fibril FP -6%.
For N=C1/C(=C/c2cccs2)C(=O)N=C2SN=C(SCc3ccccc3)N12 the results were Tau fluor cs inconclusive, Tau ThT inhib 18µM*, TexasRed fluor -3%, TRb-SRC2 inh 9% and Tau fibril FP 3%.
Screening Oc1ccc(N=Cc2cc(Br)c(N3CCOCC3)o2)cc1 returned Tau fluor cs inconclusive, Tau ThT inhib 3.2µM*, TexasRed fluor 0%, TRb-SRC2 inh -2% and Tau fibril FP inconclusive.
Screening Cn1cccc1/C=C(\C#N)C(N)=S returned Tau fluor cs -9%, Tau ThT inhib inconclusive, TexasRed fluor 1%, TRb-SRC2 inh 2% and Tau fibril FP 7%.
Screening CCCCCCCCCCN1CCOCCOCCN(CCCCCCCCCC)CCOCCOCC1 returned TexasRed fluor 1% and TRb-SRC2 inh -5%.
`CCC1CCCCN1CCCNC(=O)c1c(O)nc2c(C)cccn2c1=O` (stereo not given) gave Tau fluor cs -6%, Tau ThT inhib 1%, TexasRed fluor -30%, TRb-SRC2 inh 0% and Tau fibril FP -6%.
For COc1ccc(/C=N/NC(=O)CCn2c3ccccc3c3ccccc32)cc1O the results were Tau fluor cs 18µM*[quencher], Tau ThT inhib inconclusive, TexasRed fluor 0%, TRb-SRC2 inh -1% and Tau fibril FP -10%.
Screening C=C1NC(=O)c2cc(CN(C)c3ccc(C(=O)N[C@@H](CCC(=O)O)C(=O)O)s3)ccc2N1 returned TexasRed fluor -2% and TRb-SRC2 inh 6%.
`COc1ccc(CNC(=O)Cn2c(=O)nc(-c3ccccc3F)c3cc(Cl)ccc32)cc1OC` gave Tau fluor cs -7%, Tau ThT inhib -11%, TexasRed fluor -4%, TRb-SRC2 inh 3% and Tau fibril FP -3%.
`Cc1nc(-n2nc(C)c(CCC(C)C)c2C)sc1C(=O)Nc1ccc(Cl)cc1` gave Tau fluor cs -3%, Tau ThT inhib -2%, TexasRed fluor 6%, TRb-SRC2 inh -1% and Tau fibril FP -7%.
For Nc1nc(=S)c2ncn(C3OC(CO)C(O)C3O)c2[nH]1 (stereo not given) the results were Tau fluor cs inconclusive, Tau ThT inhib 11µM*, TexasRed fluor -6%, TRb-SRC2 inh 2% and Tau fibril FP inconclusive.
Screening Cc1cccc(NC2=C(NCCO)C(=O)c3ccccc3C2=O)c1 returned Tau fluor cs inconclusive, Tau ThT inhib 25µM*, TexasRed fluor 1%, TRb-SRC2 inh -2% and Tau fibril FP inconclusive.
CC(=O)N[C@@H](CCCNC(=N)N)C(=O)N[C@H](CC1CCCCC1)C(=O)N[C@@H]1CCC2SC[C@@H](C(=O)N[C@H](CCCNC(=N)N)C(=O)N[C@H](Cc3ccc(Cl)cc3)C(N)=O)N2C1=O (stereo not given in full) was read as TexasRed fluor -3% and TRb-SRC2 inh 2%.
Cc1ccc2[nH]c(=O)c(CN(C(=O)c3cccc(Cl)c3)C(C)(C)C)cc2c1 was read as Tau fluor cs -7%, Tau ThT inhib -7%, TexasRed fluor 32µM*[quencher], TRb-SRC2 inh -18%[53 µM] and Tau fibril FP -2%.
For O=C(NC(=S)Nc1ccc(N2CCOCC2)c(Cl)c1)c1cccs1 the results were Tau fluor cs -30%, Tau ThT inhib -18%, TexasRed fluor -3%, TRb-SRC2 inh 11% and Tau fibril FP -3%.
O=C1CC(N(CCc2ccccc2)C(=S)Nc2ccccc2)C(=O)N1c1ccc(Br)cc1 (stereo not given) was read as Tau fluor cs inconclusive, Tau ThT inhib inconclusive, TexasRed fluor 3%, TRb-SRC2 inh 0% and Tau fibril FP 7.9µM*.
For Cn1c(N/N=C/c2c[nH]c3ccccc23)nc2ccccc21 the results were Tau fluor cs 16µM*[quencher], Tau ThT inhib 4.5µM*, TexasRed fluor -6%, TRb-SRC2 inh 5% and Tau fibril FP 6%.
CCn1c(O)c(N=Nc2ccc(Cl)c(C(=O)O)c2)c2ccccc21 was read as Tau fluor cs -9%, Tau ThT inhib 4.5µM*, TexasRed fluor -4%, TRb-SRC2 inh 3% and Tau fibril FP 7%.
COc1cc(Cl)c(NC(=O)c2cc(S(=O)(=O)N3CCCCC3)c[nH]2)c(OC)c1 was read as Tau fluor cs inconclusive, Tau ThT inhib -4%, TexasRed fluor 20µM*[quencher], TRb-SRC2 inh -7% and Tau fibril FP 14%.
`CCC(C)(C)C(=O)Nc1cc([N+](=O)[O-])ccc1F` gave Tau fluor cs -4%, Tau ThT inhib -3%, TexasRed fluor 0.1µM*[quencher], TRb-SRC2 inh -22%[53 µM] and Tau fibril FP 5%.
Cc1oc2ccc(O)c(CN(C)Cc3ccccc3)c2c1C(=O)Nc1cccc(C(F)(F)F)c1 was read as Tau fluor cs inconclusive, Tau ThT inhib -17%, TexasRed fluor 5%, TRb-SRC2 inh 3% and Tau fibril FP -2%.
Screening Cc1cccc(Nc2nc(-c3ccc4c(c3)OCCO4)cs2)c1 returned Tau fluor cs 13µM*[quencher], Tau ThT inhib 7.1µM*, TexasRed fluor -4%, TRb-SRC2 inh -1% and Tau fibril FP 4%.
`CCN(CC)CCOC(=O)c1ccc(NC(=O)c2cn(-c3ccccc3)nc2-c2cccs2)cc1` gave Tau fluor cs 8.9µM*[quencher], Tau ThT inhib -2%, TexasRed fluor 0%, TRb-SRC2 inh 2% and Tau fibril FP 11µM*.
For CCOc1ccccc1NC(=O)N(Cc1ccc(F)cc1)C1CCN(CC)CC1 the results were Tau fluor cs -1%, Tau ThT inhib 4%, TexasRed fluor 7%, TRb-SRC2 inh -1% and Tau fibril FP 9%.
`CCOc1ccc2nc(N3C(=O)CNC3=S)sc2c1` gave Tau fluor cs 10%[0.0958 µM], TexasRed fluor -3%, TRb-SRC2 inh -7% and Tau fibril FP -4%[0.0958 µM].
For COc1ccccc1CNc1cc(C)nc2nc(-c3ccc(C)cc3)nn12 the results were Tau fluor cs 6%, Tau ThT inhib 0%, TexasRed fluor -2%, TRb-SRC2 inh -5% and Tau fibril FP 0%.
Screening COC(=O)[C@@H](N)CS returned Tau fluor cs -28%, Tau ThT inhib 14µM*, TexasRed fluor 0%, TRb-SRC2 inh 1% and Tau fibril FP inconclusive.
`CC(C(=O)NCc1ccccc1F)n1ccc2cc(S(=O)(=O)N3CCCC3)ccc21` (stereo not given) gave Tau fluor cs -2%, Tau ThT inhib 14%, TexasRed fluor 1%, TRb-SRC2 inh 2% and Tau fibril FP 12%.

Bioassay records deposited in PubChem BioAssay by National Center for Advancing Translational Sciences (NCATS).
